Hits are enriched below; roughly 5.3% of the tested compounds scored in any of these assays.
Tau fluor cs – counter-screen for tau fibril formation inhibitors; tau K18 P301L Alexa594 fluorescence, heparin fibrillization; Potency, µM (doses to about 57.7 µM), for inactives: top-dose activity change, negative = decrease; 0.93% of 280,000 active; note: potency is the fitted concentration of half-maximal effect; nearly all actives have a fitted effect of over 55% in size
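Human tau K18 P301L (15 uM unlabeled, 0.24 uM Alexa 594-labeled) in 100 mM sodium acetate pH 7 with 20 uM heparin, 6 hr at 37 C. ThT 30 uM added, 1 hr ambient; Alexa 594 FP and total fluorescence read at 555/632 nm.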
Tau fibril FP – blocks human tau fibril formation measured by polarization | Potency, µM (highest dose often 57.7 µM), for the others: at the highest dose activity, negative = inhibition, hits mostly inhibitors | K18 P301L tau heparin fibrillization, Alexa594 FP, 6 h | AID 1468 | 0.39% of 280,000 active; note: potency is the fitted concentration of half-maximal effect; nearly all actives have a fitted effect of over 55% in size
Target sequence (P10636 561-689 P618L limits assumed): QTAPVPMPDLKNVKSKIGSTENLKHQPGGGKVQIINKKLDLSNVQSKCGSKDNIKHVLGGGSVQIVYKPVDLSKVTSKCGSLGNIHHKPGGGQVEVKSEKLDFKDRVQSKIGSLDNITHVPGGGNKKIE
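Heparin (20 uM) drove fibril formation of recombinant tau K18 P301L, 15 uM unlabeled with 0.24 uM Alexa 594 label, for 6 hr at 37 C in 100 mM sodium acetate pH 7. Fluorescence polarization (555/632 nm) read 1 hr after 30 uM ThT.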
FBPA coupling cs – counter-screen for Giardia aldolase inhibitors: coupling enzyme system; coupling enzyme system counterscreen, AmpLite Red fluorescence; activity change, negative = inhibition, % at 58.2 µM, hits read low; 0.67% of 290,000 active; in the data active = activity change below about -30%
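Counterscreen lacking aldolase: glyceraldehyde-3-phosphate coupling-enzyme reagent preincubated 10 min at RT with compound (at 57.5 uM final), then substrate/coupling system with AmpLite Red added; fluorescence read at 525/598 nm after 20 min RT.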
Sfp inh – inhibitors of Bacillus subtilis Sfp phosphopantetheinyl transferase. Q9F4F7. Biochemical Sfp PPTase activity, qHTS. 3.5% of 310,000 active. Potency, µM, without a hit: largest response in the series, negative = inhibition, hits mostly inhibitors. AID 1490;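 note: the enzyme is Sfp with the accession as filed and its product quenches rhodamine fluorescence; potency is the fitted concentration of half-maximal effect; 0% = enzyme reaction without inhibitor and -100% = no enzyme wells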
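Fluorescence-quenching assay with 15 nM Sfp, 5 uM rhodamine-CoA and 12.5 uM BHQ-2-labelled ybbR peptide in pH 7.6 Hepes/MgCl2 buffer. Enzyme was pre-incubated with compound for 15 min at room temperature. Rate was taken from the 30-min fluorescence change (525/598 nm).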
JMJD2E inh – blocks human JMJD2E demethylase activity | B2RXH2 | JMJD2E catalytic domain, FDH-coupled NADH fluorescence (FDH is formaldehyde dehydrogenase) | Potency, µM (highest dose often 57.1 µM), without a hit: at the highest dose activity change, negative = inhibition, usual class: inhibitors | 1.6% of 230,000 active; active = well fitted inhibition curve with a large enough effect, not every such curve was filed as active; inconclusive = small, poorly fitted or top-dose-only effect, or another doubt; inactive = no such curve, though single readings can be large or run the other way;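 note: potency is the fitted concentration of half-maximal effect; 0% = wells with enzyme and -100% = buffer wells without enzyme; nearly all actives have a fitted effect of over 50% in size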
Target sequence (B2RXH2 1-337 limits assumed): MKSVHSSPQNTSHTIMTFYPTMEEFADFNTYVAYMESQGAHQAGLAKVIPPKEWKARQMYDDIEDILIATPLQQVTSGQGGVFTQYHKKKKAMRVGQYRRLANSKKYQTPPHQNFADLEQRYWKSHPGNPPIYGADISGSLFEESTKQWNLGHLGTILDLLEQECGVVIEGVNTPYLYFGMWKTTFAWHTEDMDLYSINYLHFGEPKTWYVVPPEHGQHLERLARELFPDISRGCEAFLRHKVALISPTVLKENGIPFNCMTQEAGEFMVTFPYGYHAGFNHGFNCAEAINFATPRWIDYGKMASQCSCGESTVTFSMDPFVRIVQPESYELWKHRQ
Tau ThT inhib – tau fibrillization inhibition (ThT binding); P10636; Potency, µM (highest dose often 57.4 µM), inactives show at the top dose activity, negative = inhibition, hits mostly inhibitors; recombinant tau K18 P301L (four-repeat tau fragment), heparin-induced fibrillization, ThT fluorescence; 2.1% of 270,000 active; note: potency is the fitted concentration of half-maximal effect; nearly all actives have a fitted effect of over 55% in size
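Recombinant human tau K18 fragment […] carrying P301L, 15 uM unlabeled plus 0.24 uM Alexa 594-labeled, was fibrillized with 20 uM heparin in 100 mM sodium acetate pH 7 for 6 hr at 37 C; 30 uM ThT fluorescence read after 1 hr.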
* marks the source's active call; other numbers are inactive results; ! = not active in a repeat; [ ] = remark or other dose. Unless noted, calls come from the whole dose curve; as a rule, active = well fitted curve in the direction sought with a large enough effect; inconclusive = small, poorly fitted or top-dose-only effect, or another doubt; inactive = no such curve, though single readings can be large; an effect the other way counts as inactive or inconclusive. Unless noted, % is set by controls: 0 for no effect and ±100 for the full control effect.

COc1ccc(CC(=O)NNC(=O)c2cc(C)[nH]n2)cc1 was read as FBPA coupling cs 3 and Sfp inh -15%.
For Cc1ccc(-c2ccccc2)n1-c1cccc(C(=O)O)c1 the results were Tau fluor cs 8%, Tau fibril FP 6%, FBPA coupling cs 12, Sfp inh -20%, JMJD2E inh inconclusive and Tau ThT inhib -2%.
`CNc1cccc2c1C(=O)c1ccccc1C2=O` gave Tau fluor cs inconclusive, Tau fibril FP -3%, FBPA coupling cs -9, Sfp inh 11%, JMJD2E inh -8% and Tau ThT inhib 8.9µM*.
COc1cccc(-c2nc(NC(C)C)c3ccccc3n2)c1O was read as Tau fluor cs 16µM*[quencher], Tau fibril FP 10%, FBPA coupling cs -1, Sfp inh -3%, JMJD2E inh 3% and Tau ThT inhib 18µM*.
Screening CCCCn1c2ccc(F)cc2c2nnc(SCCN3CCOCC3)nc21 returned FBPA coupling cs 0 and Sfp inh 56µM*.
For Nc1[nH]n(-c2ccccc2)c(=O)c1N=Nc1ccccc1 the results were Tau fluor cs 5µM*[quencher], Tau fibril FP 12%, FBPA coupling cs 1, Sfp inh 9%, JMJD2E inh 0% and Tau ThT inhib 2.5µM*.
Screening CN(C1CCS(=O)(=O)C1)S(=O)(=O)c1ccccc1 (centres undefined) returned Tau fluor cs 3%, Tau fibril FP 7%, FBPA coupling cs -7, Sfp inh 11µM*, JMJD2E inh 0% and Tau ThT inhib 3%.
For Nc1ncnc2c1ncn2C1OC(CO)C(O)C1O (centres undefined) the results were Tau fluor cs -3%, Tau fibril FP 5%, FBPA coupling cs 2, Sfp inh 5%, JMJD2E inh 1% and Tau ThT inhib -1%.
For Cc1nc(SC2CC(=O)N(c3ccccc3)C2=O)n[nH]1 (centres undefined) the results were Tau fluor cs 17%, Tau fibril FP 6%, FBPA coupling cs 0, Sfp inh 16µM*, JMJD2E inh -15% and Tau ThT inhib 13%.
`Cc1cccc(N(Cc2cc3ccccc3[nH]c2=O)S(C)(=O)=O)c1` gave Tau fluor cs -21%, Tau fibril FP 3%, FBPA coupling cs -13, Sfp inh 56µM*, JMJD2E inh 4% and Tau ThT inhib -18%.
Screening O=C(Nc1ccc(F)cc1)C(=O)C1C(=O)Nc2ccccc21 (centres undefined) returned Tau fluor cs -13%, Tau fibril FP 7%, FBPA coupling cs -7, Sfp inh 19%, JMJD2E inh -6% and Tau ThT inhib inconclusive.
For S=C(NCCc1ccccc1)Nc1c(Cl)cccc1Cl the results were Tau fluor cs -15%, Tau fibril FP 6%, FBPA coupling cs -1, Sfp inh 32µM*, JMJD2E inh 11% and Tau ThT inhib -14%.
`O=C(N/N=C1/C[C@@H](O)[C@@H](O)[C@@H]2[C@@H]3C(=O)N(C[C@@H]4CCCO4)C(=O)[C@H]3CC[C@@H]12)OCc1ccccc1` gave Tau fluor cs -10%[11.6 µM], Tau fibril FP -8%[11.6 µM], FBPA coupling cs 3, Sfp inh 5% and Tau ThT inhib 0%[11.5 µM].
COc1ccc(C(=O)c2ccc(Cl)cc2)c2ccccc12 was read as Tau fluor cs -28%, Tau fibril FP inconclusive, FBPA coupling cs -2, Sfp inh -13%, JMJD2E inh 2% and Tau ThT inhib inconclusive.
Screening CCS(=O)(=O)c1ccc2oc(Nc3cc(C)cc(C)c3)nc2c1 returned Tau fluor cs inconclusive, Tau fibril FP 0%, FBPA coupling cs -6, Sfp inh 1%, JMJD2E inh -3% and Tau ThT inhib -11%.
`COc1cc(C(=S)N2CCOCC2)cc(OC)c1OC` gave Tau fluor cs inconclusive, Tau fibril FP 11%, FBPA coupling cs 2, Sfp inh 50µM*! and JMJD2E inh 9%.
`COc1cc(OC)c(NC(=O)CCCn2nc(C)c3sc4ccccc4c3c2=O)cc1Cl` gave Tau fluor cs inconclusive, Tau fibril FP 1% and Tau ThT inhib inconclusive.
Screening COc1cccc(C2C(C(=O)Nc3ccccc3OC)=C(C)Nc3nc(-c4ccco4)nn32)c1 (centres undefined) returned Tau fluor cs inconclusive, Tau fibril FP -3% and Tau ThT inhib -13%.
`COC(=O)c1cccnc1NC(=S)NNC(=O)c1ccncc1` gave Tau fluor cs -10%, Tau fibril FP 3%, FBPA coupling cs -30, Sfp inh 10µM*, JMJD2E inh -18% and Tau ThT inhib -18%.
Cc1ccc(N2CSC3=C(C#N)C(c4cccs4)CC(=O)N3C2)cc1 (centres undefined) was read as Tau fluor cs -20%, Tau fibril FP inconclusive, FBPA coupling cs -28, Sfp inh 1.4µM*, JMJD2E inh inconclusive and Tau ThT inhib inconclusive.
CC1c2ccccc2SC(CCCN(C)C)c2ccccc21 (centres undefined) was read as Tau fluor cs 14%, Tau fibril FP 8%, FBPA coupling cs -10, Sfp inh 45µM*, JMJD2E inh 3% and Tau ThT inhib 10%.
`C[C@H]1COC(=O)[C@H]2CCCN2C(=O)[C@@H](C)COC(=O)[C@H](Cc2ccccc2)NC1=O` gave Tau fluor cs -3%[11.6 µM], Tau fibril FP 4%[11.6 µM], FBPA coupling cs 0, Sfp inh -6% and Tau ThT inhib -7%[11.5 µM].
For Cc1ccc(COc2ccccc2C(=S)N2CCCC2)cc1 the results were Tau fluor cs -19%, Tau fibril FP -2%, FBPA coupling cs 0, Sfp inh 25µM*, JMJD2E inh -6% and Tau ThT inhib -16%.
For CC(C)=CCC/C(C)=C/CO/N=C1/C[C@@H](O)[C@@H](O)[C@@H]2[C@@H]3C(=O)N(Cc4ccc5c(c4)OCO5)C(=O)[C@H]3CC[C@@H]12 the results were Tau fluor cs -3%[11.6 µM], Tau fibril FP 3%[11.6 µM], FBPA coupling cs -1, Sfp inh -2% and Tau ThT inhib -5%[11.5 µM].
`CC(C)Sc1ncc(Cl)c(C(=O)Nc2c(C(=O)Nc3ccccc3)oc3ccccc23)n1` gave Tau fluor cs -9%, Tau fibril FP 1% and Tau ThT inhib 7%.
COc1ccc(-c2[nH]c(-c3ccc(F)cc3)nc2SCC(=O)Nc2ccc(OC)c(OC)c2)cc1 was read as Tau fluor cs 14µM*[quencher], Tau fibril FP 14% and Tau ThT inhib inconclusive.
